Drawing on PubChem BioAssay (NCATS), this text covers Potency, activity, negative = cell killing and outcome for 9 molecules.

Inconclusive results are not listed. Unmarked numbers belong to inactive results. Activity calls are given as the source filed them. Calls follow the shape of the dose curve; as a rule, active = well fitted curve in the direction sought with a large enough effect; inconclusive = small, poorly fitted or top-dose-only effect, or another doubt; inactive = no such curve, though single readings can be large; an effect the other way counts as inactive or inconclusive.

The subject of one assay is MCC-26. Briefly: qHTS assay to identify novel small-molecules to repurpose for Merkel cell carcinoma treatment (AID 1296009). Also: nearly all actives have a fitted effect of over 60% in size. Also: potency is read from the fitted curve at half-maximal effect. The conditions noted are these: MCC and control cell lines, CellTiter-Glo viability, 72 h; series mostly up to 46 µM. The essentials: (§1)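 Cell viability, measured as CellTiter-Glo luminescence, was normalized between DMSO and no-cell wells. The cells had been exposed to 8- or 11-point compound dilutions for 72 hr at 37 degree celsius.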
A general note: In qHTS, concentration-response curves come from the screen itself.

A further assay concerns MKL-1. The assay is described as above. The conditions noted are these: MCC and control cell lines, CellTiter-Glo viability, 72 h; series mostly up to 46 µM. The essentials:
as §1
For orientation: ATP-based viability assays read luminescence as a measure of living cells.

The subject of another assay is MKL-2. The assay is described as above. Conditions: MCC and control cell lines, CellTiter-Glo viability, 72 h; series mostly up to 46 µM. The gist of the method:
as §1

The next assay concerns UISO. Described as above. Conditions: MCC and control cell lines, CellTiter-Glo viability, 72 h; series mostly up to 46 µM. The gist of the method:
as §1

The next assay has as its system WaGa. The description is as above. Conditions: MCC and control cell lines, CellTiter-Glo viability, 72 h; series mostly up to 46 µM. The gist of the method: as §1
A further assay has as its system C33A. Briefly: Primary qHTS to identify gynecologic anti-cancer compounds using libraries of approved drugs and bioactive compounds (AID 1345084). Also: nearly all actives have a fitted effect of over 55% in size. The conditions noted are these: Gynecologic cancer cell panel viability, ATPlite luminescence, 48 h; series mostly up to 57.5 µM. The gist of the method: (§2)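 Measured: luminescence after ATPlite addition (15 min, RT). Exposure: 48 h, 37 C, 5% CO2.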

The subject of another assay is CAOV3. The assay is described as above. The conditions noted are these: Gynecologic cancer cell panel viability, ATPlite luminescence, 48 h; series mostly up to 57.5 µM. The gist of the method:
as §2

A further assay deals with CASKI. Described as above. Conditions: Gynecologic cancer cell panel viability, ATPlite luminescence, 48 h; series mostly up to 57.5 µM. The gist of the method: as §2
The next assay concerns Es-2. The assay is described as above. Conditions: Gynecologic cancer cell panel viability, ATPlite luminescence, 48 h; series mostly up to 57.5 µM. The essentials: as §2
A further assay has as its system HeLa. The assay is described as above. The conditions noted are these: Gynecologic cancer cell panel viability, ATPlite luminescence, 48 h; series mostly up to 57.5 µM. The essentials: as §2
A further assay deals with Hek293T. The description is as above. Conditions: Gynecologic cancer cell panel viability, ATPlite luminescence, 48 h, control line for the selectivity index; series mostly up to 57.5 µM. The gist of the method: as §2
Another assay deals with JEG-3. The assay is described as above. Conditions: Gynecologic cancer cell panel viability, ATPlite luminescence, 48 h; series mostly up to 57.5 µM. The gist of the method: as §2
For the next assay, the system named is OV90. Described as above. Conditions: Gynecologic cancer cell panel viability, ATPlite luminescence, 48 h; series mostly up to 57.5 µM. The gist of the method:
as §2

The next assay relates to PA-1. The assay is described as above. The conditions noted are these: Gynecologic cancer cell panel viability, ATPlite luminescence, 48 h; series mostly up to 57.5 µM. The essentials: as §2
The subject of a further assay is SKOV3. The assay is described as above. Conditions: Gynecologic cancer cell panel viability, ATPlite luminescence, 48 h; series mostly up to 57.5 µM. The essentials: as §2
The subject of a further assay is Tov-21-G. The assay is described as above. Conditions: Gynecologic cancer cell panel viability, ATPlite luminescence, 48 h; series mostly up to 57.5 µM. The gist of the method: as §2
For a further assay, the system named is Tov112D. The description is as above. Conditions: Gynecologic cancer cell panel viability, ATPlite luminescence, 48 h; series mostly up to 57.5 µM. The gist of the method: as §2
Assay [1] in a line: Drug repurposing screens with cells derived from glioblastoma tumor samples (AID 1345199). Also: nearly all actives have a fitted effect of over 40% in size. Also: potency is read from the fitted curve at half-maximal effect. The conditions noted are these: GBM patient neurospheres viability, ATP luminescence, 48 h. The essentials:
(§3)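 Primary testing used CD133+ neurospheres from four GBM patients, seven concentrations, 48 h exposure and ATP-based viability; confirmation added three slower-growing patient lines.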

For a further assay, the system named is astro. The description is as above. The conditions noted are these: viability, ATP luminescence, 48 h; series mostly up to 45.9 µM. The essentials:
as §3

A further assay relates to NIH3T3. Briefly: qHTS assay to identify novel small-molecules to repurpose for Merkel cell carcinoma treatment (AID 1296009). Also: nearly all actives have a fitted effect of over 60% in size. Also: potency is read from the fitted curve at half-maximal effect. Conditions: MCC and control cell lines, CellTiter-Glo viability, 72 h; at 44.8 µM (top of the series) unless noted. The gist of the method:
as §1

Setting [2] is: at 45.9 µM (top of the series), tumour line B.
Where [3] appears, read: at 45.9 µM (top of the series), tumour line D.
The mark [4] stands for this setting: at 46 µM (top of the series), tumour line A.
Where [5] appears, read: at 46.1 µM (top of the series), tumour line C.
% is scaled to controls: 0 for no effect and ±100 for the full control effect.

Consider `Cc1ncc(COP(=O)(O)O)c(C=O)c1O`, for which the Potency result in the assay with MCC-26, with MKL-1, in the assay on MKL-2, in the assay with UISO, with WaGa and in the assay with C33A was “inactive” in each case. The Potency entry in the assay with CAOV3, in the assay on CASKI, in the assay on Es-2, with HeLa, with Hek293T and in the assay on JEG-3 was “inactive” in each case. In addition, the Potency result in the assay on OV90, with PA-1, in the assay on SKOV3, in the assay on Tov-21-G, in the assay with Tov112D and in the assay on astro was “inactive” in each case. In addition, the activity, negative = cell killing in assay [1] (setting [2]) was -4.54%; in assay [1] (setting [3]), 0.448%; in assay [1] (setting [4]) it was -18.9%; in assay [1] (setting [5]) it was 13%.

On to `Nc1ccc(S(=O)(=O)Nc2ccccc2)cc1`, for which the Potency result in the assay with MCC-26, in the assay on MKL-1, with MKL-2, in the assay with UISO, with WaGa and with C33A was “inactive” throughout. Moreover, the Potency entry in the assay with CAOV3, in the assay on CASKI, with Es-2, in the assay on HeLa, in the assay on Hek293T and in the assay on JEG-3 was “inactive” each time. Also, the Potency result with OV90, with PA-1, in the assay with SKOV3, in the assay with Tov-21-G, with Tov112D and in the assay with astro was “inactive” in each case. The activity, negative = cell killing in assay [1] (setting [2]) is 11.7%; in assay [1] (setting [3]), -2.38%; in [1] (setting [5]), -16.6%.

Take `C=Cc1c(C)c2cc3[nH]c(cc4nc(cc5nc(cc1[nH]2)C(C)=C5CCC(=O)O)C(CCC(=O)O)=C4C)c(C)c3C=C`: the Potency entry with MCC-26, with MKL-1, in the assay on MKL-2, in the assay on UISO, in the assay with WaGa and in the assay on C33A was “inactive” each time. Moreover, the Potency entry in the assay on CAOV3, in the assay on CASKI, with Es-2, with HeLa, in the assay on Hek293T and in the assay on JEG-3 was “inactive” throughout. Moreover, the Potency result in the assay on OV90, in the assay with PA-1, with Tov-21-G, in the assay on Tov112D and in the assay with astro was “inactive” in each case. Moreover, the activity, negative = cell killing in assay [1] (setting [2]) is -11.3%; in [1] (setting [3]), -20.2%; in assay [1] (setting [4]) it was -14%; in [1] (setting [5]), -7.06%.

For `CC(C)C(=O)c1c(C(C)C)nn2ccccc12`, the Potency entry in the assay with MCC-26, in the assay on MKL-1, with MKL-2, in the assay on UISO, in the assay on WaGa and in the assay with C33A was “inactive” in each case. The Potency result in the assay on CASKI, in the assay on Es-2, with HeLa, in the assay with Hek293T, with JEG-3 and with OV90 was “inactive” throughout. For the same molecule, the Potency result with PA-1, in the assay on SKOV3, with Tov-21-G, with Tov112D and in the assay on astro was “inactive” in each case. The activity, negative = cell killing in assay [1] (setting [2]) was -5.19%; in [1] (setting [5]) it was -20.7%. Moreover, the Potency in assay [1] (tumour line A) was 8.91 µM (active).

Take `Nc1ccc(S(=O)(=O)Nc2nccs2)cc1`: the Potency result in the assay with MCC-26, with MKL-1, in the assay on MKL-2, in the assay with UISO, in the assay on WaGa and in the assay with C33A was “inactive” throughout. Further, the Potency entry with CAOV3, with CASKI, in the assay on Es-2, in the assay with HeLa, in the assay on Hek293T and in the assay on JEG-3 was “inactive” each time. Besides, the Potency result in the assay with OV90, in the assay on PA-1, in the assay on Tov-21-G, in the assay on Tov112D and in the assay with astro was “inactive” in each case. Further, the activity, negative = cell killing in assay [1] (setting [2]) was -4.74%; in assay [1] (setting [3]), -5.75%; in assay [1] (setting [4]) it was -21.1%; in assay [1] (setting [5]) it was -7.84%.

Consider `O=c1cc[nH]c(=S)[nH]1`, for which the Potency entry with MCC-26, in the assay with MKL-1, in the assay on MKL-2, in the assay on UISO, with WaGa and with C33A was “inactive” each time. Also, the Potency entry in the assay on CAOV3, with CASKI, in the assay on Es-2, in the assay on HeLa, in the assay with Hek293T and in the assay with JEG-3 was “inactive” in each case. Also, the Potency entry in the assay on OV90, with PA-1, in the assay on SKOV3, with Tov-21-G, in the assay on Tov112D and with astro was “inactive” in each case. For the same molecule, the activity, negative = cell killing in assay [1] (setting [2]) was -6.45%; in [1] (setting [3]) it was -10.9%; in assay [1] (setting [5]) it was -27.1%.

In the case of `O=C(O)COc1nn(Cc2ccccc2)c2ccccc12`, the Potency entry in the assay with MCC-26, in the assay on MKL-1, in the assay with MKL-2, in the assay on UISO, in the assay with WaGa and with C33A was “inactive” in each case. Also, the Potency entry in the assay on CASKI, with Es-2, in the assay on HeLa, with Hek293T, in the assay with JEG-3 and in the assay with OV90 was “inactive” in each case. Also, the Potency result in the assay on PA-1, in the assay on SKOV3, in the assay with Tov-21-G, in the assay on Tov112D and in the assay on astro was “inactive” each time. The results for the activity, negative = cell killing in assay [1] (setting [2]), in [1] (setting [3]) and in [1] (setting [5]) were 0.429%, -3.69% and -16.4%, respectively.

For `NC1[C@H]2CN(c3nc4c(cc3F)c(=O)c(C(=O)O)cn4-c3ccc(F)cc3F)C[C@@H]12` (stereo not given in full), the Potency result in the assay with MCC-26, in the assay with CASKI, with JEG-3, in the assay with OV90 and in the assay on Tov112D was “inactive” each time. The Potency is 26.6 µM (active) with UISO and 21.1 µM (active) in the assay on WaGa. Moreover, in assay [1] (setting [2]), the activity, negative = cell killing is -29.1%.

For the molecule `O=C(O)[C@H](O)c1ccccc1`, the Potency entry with MKL-1, with MKL-2, in the assay on UISO, in the assay with WaGa, in the assay with C33A and with CAOV3 was “inactive” each time. Further, the Potency result with CASKI, in the assay with Es-2, in the assay with HeLa, with Hek293T, with JEG-3 and in the assay with OV90 was “inactive” throughout. Besides, the Potency entry in the assay on PA-1, with SKOV3, with Tov-21-G, in the assay on Tov112D and in the assay on astro was “inactive” each time. In addition, the call in the assay on NIH3T3 was inactive. For the same molecule, the activity, negative = cell killing was -2.7% in assay [1] (setting [2]), 3.57% in assay [1] (setting [3]) and 1.65% in [1] (setting [5]).
